Reference: the supplement of paper PMC6522484
± gives the standard deviation of the averaged measurements.

Experiments:
[1] = test system: DLD1; assay: cell viability (CellTiter-Glo) relative to plate median (fraction of plate median); higher = more viable cells; settings: 5 µM; treatment time 24 h; reporter: 7TFP
Outline: (§1)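 For this screen, colorectal cancer cell lines carrying stable lentiviral TCF/Wnt firefly luciferase reporters, either 7TFP or TCF4/Wnt, were seeded into 384-well plates. A day's wait of 24 h preceded addition of library compounds at a final 5 µM, which stayed on the cells for 24 h. Firefly luciferase or CellTiterGlo luminescence, read on parallel plates, was normalised to the plate median per well, and the reported value is the mean of two independent replicates.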

[2] = test system: HCT116; assay: as above; settings: 5 µM; treatment time 24 h; reporter: TCF4/Wnt
Outline: as §1

[3] = test system: SW480; assay: as above; settings: 5 µM; treatment time 24 h; reporter: 7TFP
Outline: as §1

[4] = test system: DLD1; assay: TCF/Wnt firefly luciferase reporter signal relative to plate median (fraction of plate median); higher = higher Wnt reporter signal; settings: 5 µM; treatment time 24 h; reporter: 7TFP
Outline: as §1

[5] = test system: SW480; assay: as above; settings: 5 µM; treatment time 24 h; reporter: 7TFP
Outline: as §1

| Compound | cell viability [1] | cell viability [2] | cell viability [3] | TCF/Wnt firefly luciferase reporter signal [4] | TCF/Wnt firefly luciferase reporter signal [5] |
| --- | --- | --- | --- | --- | --- |
| CS(=O)(=O)Nc1ccc([N+](=O)[O-])cc1Oc1ccccc1 | 1.02 ± 0.021 | 0.967 ± 0.089 | 0.978 ± 0.018 | 1.01 ± 0.022 | 0.981 ± 0.028 |
| C=CCSSSCC=C | 1.05 ± 0.09 | 1.09 ± 0.014 | 0.99 ± 0.042 | 1.02 ± 0.073 | 0.874 ± 0.013 |
| CC(=O)N[C@@H](CC(=O)c1ccccc1N)C(=O)O [N-Acetyl-kynurenine] | 1.09 ± 0.12 | 1.12 ± 0.11 | 1.01 ± 0.044 | 0.859 ± 0.17 | 1.05 ± 0.078 |
| COc1c(O)cc(O)cc1O | 1.01 ± 0.04 | 0.694 ± 0.33 | 1.01 ± 0.021 | 1.09 ± 0.064 | 1.03 ± 0.042 |
| C=CCNC1=C2C[C@@H](C)C[C@H](OC)[C@H](O)[C@@H](C)/C=C(\C)[C@H](OC(N)=O)[C@@H](OC)/C=C\C=C(/C)C(=O)NC(=CC1=O)C2=O | 1.07 ± 0.014 | 0.623 ± 0.023 | 0.972 ± 0.04 | 0.878 ± 0.15 | 0.731 ± 0.029 |
| Cc1cccc(CN2CCN(C(c3ccccc3)c3ccc(Cl)cc3)CC2)c1 (stereo not given) | 1.06 ± 0.028 | 1.05 ± 0.028 | 0.987 ± 0.0099 | 1.02 ± 0.038 | 0.998 ± 0.046 |
| C=CC(C1=CC(=O)C=CC1=O)c1ccccc1 (stereo not given) | 0.965 ± 0.064 | 0.884 ± 0.098 | 0.943 ± 0.038 | 0.885 ± 0.022 | 0.984 ± 0.037 |
| C=C1C2=CC(=O)O[C@@H](c3ccoc3)[C@]2(C)CC[C@@H]1[C@@]1(C)C=CC(=O)C(C)(C)[C@@H]1CC(=O)OC | 1.14 ± 0.071 | 1.2 ± 0.092 | 1.12 ± 0.05 | 1.01 ± 0.1 | 0.987 ± 0.033 |
| Cc1cc(C)cc(OCC2CNC(=O)O2)c1 (stereo not given) | 0.964 ± 0.013 | 1.07 ± 0.1 | 0.975 ± 0.05 | 1.02 | 0.957 ± 0.039 |
| CC(=O)S[C@@H]1CC2=CC(=O)CC[C@]2(C)[C@H]2CC[C@@]3(C)[C@@H](CC[C@@]34CCC(=O)O4)[C@H]12 | 1.11 ± 0.014 | 0.97 ± 0.04 | 1.06 ± 0.064 | 0.878 ± 0.15 | 0.955 ± 0.016 |
| CC1=C(/C=C/C(C)=C/C=C/C(C)=C/C(=O)O)C(C)(C)CCC1 | 0.9525 ± 0.0078 | 0.973 ± 0.067 | 0.994 ± 0.052 | 0.912 ± 0.037 | 0.889 ± 0.018 |
| N[C@@H](C(=O)O)[C@@H](O)[C@H](O)[C@H](O)CO | 0.989 ± 0.073 | 0.95 ± 0.021 | 1.01 ± 0.02 | 1 ± 0.14 | 0.996 ± 0.034 |
| CC(=O)O[C@H]1CC[C@]2(C)[C@H]3CC[C@@]4(C)[C@H](c5ccoc5)OC(=O)[C@H]5O[C@]54[C@]3(C)[C@H](OC(C)=O)C[C@H]2C1(C)C [3beta-ACETOXYDEOXODIHYDROGEDUNIN] | 1.03 ± 0.054 | 1.01 ± 0.077 | 0.949 ± 0.1 | 1.02 ± 0.061 | 1.04 ± 0.028 |
| N#CN=C(NCCCCCCOc1ccc(Cl)cc1)Nc1ccncc1 | 0.954 ± 0.021 | 1.01 ± 0.03 | 0.87 ± 0.046 | 1.15 ± 0.057 | 1.14 ± 0.21 |
| C[C@@H]1C/C=C2\SC[C@@H](NC(=O)c3coc(n3)C[C@H](O)C[C@H](O)/C=C/C=C/CNC2=O)C(=O)O1 [Griseoviridin] | 0.995 ± 0.021 | 1.04 ± 0.05 | 1.01 ± 0.021 | 0.873 ± 0.12 | 0.957 ± 0.034 |
| Cc1cc(=O)n(-c2ccccc2)n1C | 1.03 ± 0.081 | 0.94 ± 0.026 | 1.01 ± 0.034 | 1.11 ± 0.2 | 1.075 ± 0.0071 |
| C1CCN2C[C@@H]3C[C@H](CN4CCCC[C@@H]34)[C@H]2C1 | 0.938 ± 0.076 | 0.9855 ± 0.0064 | 0.93 ± 0.035 | 0.883 ± 0.072 | 0.979 ± 0.03 |
| COc1ccc(-c2cc(=O)c3c(O)cc(O)cc3o2)cc1 | 1.03 ± 0.08 | 0.935 ± 0.019 | 1.05 ± 0.064 | 0.912 ± 0.026 | 1.01 ± 0.091 |
| CO[C@H]1O[C@H](CO)C(O[C@@H]2OC(C(=O)O)[C@@H](O[C@H]3O[C@H](COS(=O)(=O)O)C(O[C@@H]4OC(C(=O)O)[C@@H](O[C@H]5O[C@H](CO)C(O[C@@H]6OC(C(=O)O)[C@@H](O[C@H]7O[C@H](COS(=O)(=O)O)C(O[C@@H]8OC(C(=O)O)=C[C@H](O)C8OS(=O)(=O)O)[C@H](O)[C@H]7NC(C)=O)[C@H](O)[C@H]6O)[C@H](O)[C@H]5NC(C)=O)[C@H](O)[C@H]4O)[C@H](O)[C@H]3NC(C)=O)[C@H](O)[C@H]2O)[C@H](O)[C@H]1NC(C)=O (stereo not given in full) | 0.988 ± 0.032 | 1.05 ± 0.1 | 1.025 ± 0.0071 | 0.977 ± 0.2 | 0.98 ± 0.043 |
| COC(=O)[C@@H]1[C@H]2C[C@H]3c4[nH]c5ccccc5c4CCN3C[C@@H]2CC[C@@H]1O | 0.964 ± 0.033 | 1.08 ± 0.13 | 1.005 ± 0.0071 | 0.919 ± 0.16 | 0.9165 ± 0.0021 |
| N[C@@H](C(=O)N[C@@H]1C(=O)N2C(C(=O)O)=C(Cl)CS[C@H]12)c1ccccc1 | 0.963 ± 0.029 | 0.955 ± 0.064 | 0.953 ± 0.028 | 0.897 ± 0.079 | 0.742 ± 0.025 |
| CCC(=O)OCC(=O)[C@@]1(OC(=O)CC)[C@H](C)CC2C3C([C@@H](O)C[C@@]21C)[C@@]1(C)C=CC(=O)C=C1C[C@H]3Cl (stereo not given in full) | 1.01 ± 0.014 | 1.02 ± 0.014 | 0.975 ± 0.0057 | 0.9755 ± 0.0078 | 0.926 ± 0.049 |
| Clc1ccc(CO/N=C(\Cn2ccnc2)c2ccc(Cl)cc2Cl)c(Cl)c1 | 0.9865 ± 0.0092 | 1.03 ± 0.035 | 0.9675 ± 0.0021 | 0.905 ± 0.056 | 0.823 ± 0.0092 |
| C[C@@H]1Cc2cc(O)cc(O)c2C(=O)O[C@H](C)CC(=O)O[C@H](CO)CC(=O)O[C@H](C)Cc2cc(O)cc(O)c2C(=O)O[C@H](C)CC(=O)O1 | 1.04 ± 0.11 | 1.14 ± 0.035 | 1.01 ± 0.062 | 0.938 ± 0.028 | 1.05 ± 0.05 |
| C/C=C(\CO)C(=O)O[C@H]1[C@H](O)[C@@H](C(=O)OC)O[C@@H]2C[C@H]3O[C@@H](n4cnc5c(N)ncnc54)[C@H](OC)[C@H]3O[C@]21O [Herbicidin A] | 1.06 ± 0.014 | 0.843 ± 0.045 | 0.982 ± 0.054 | 0.933 ± 0.095 | 0.898 ± 0.064 |
| CCCNCC(O)COc1ccccc1C(=O)CCc1ccccc1 (stereo not given) | 0.96 ± 0.085 | 1.07 ± 0.22 | 0.927 ± 0.033 | 1.06 ± 0.091 | 0.883 ± 0.12 |
| O=C(O)C1CCCNC1 (stereo not given) | 0.994 ± 0.023 | 1 ± 0.071 | 0.948 ± 0.067 | 1.03 ± 0.065 | 0.938 ± 0.13 |
| COc1cc2nc(N3CCN(C(=O)C4CCCO4)CC3)nc(N)c2cc1OC (stereo not given) | 1.05 ± 0.05 | 0.991 ± 0.11 | 1.03 ± 0.05 | 1.14 ± 0.13 | 1 ± 0.039 |
